# Screening results: PubChem, National Center for Advancing Translational Sciences (NCATS)
# TDP1 cell CPT – qHTS for Inhibitors of human tyrosyl-DNA phosphodiesterase 1 (TDP1): qHTS in cells in presence of CPT. Potency, µM (highest dose often 46.2 µM), inactives show top-dose activity change, negative = growth inhibition, hits mostly inhibitors. 420,000 compounds, 12% hits. AID 686979, 2013. chicken DT40 Tdp1-/-;hTDP1 cells + 20 nM CPT, ATP luminescence, 48 h; also: potency is read from the fitted curve at half-maximal effect; nearly all actives have a fitted effect of over 55% in size
#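 Cell growth measured by CellTiter-Glo luminescence after a minimum 48 h, 37 C compound exposure with 20 nM CPT in Tdp1-knockout DT40 cells stably expressing hTDP1, seeded 400/well; qHTS titration format.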
# HT1080-NT tox – qHTS for induction of synthetic lethality in tumor cells producing 2HG: qHTS for the HT-1080-NT fibrosarcoma cell line. HT-1080-NT fibrosarcoma viability, CellTiter-Glo ATP luminescence, 48 h. Potency, µM (titrated, usually from 46.1 µM), for inactives: at the highest dose activity, negative = less viability, hits mostly cytotoxic. 360,000 compounds, 1.6% hits. AID 686970, 2013;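 also: NT is the 2HG producing partner of a matched IDH1 knockdown line; potency is read from the fitted curve at half-maximal effect; 0% = DMSO-treated cells and -100% = media-only wells without cells; nearly all actives have a fitted effect of over 55% in size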
#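 Luminescent CellTiter-Glo readout after 48 hours of compound exposure at 37 degrees C defined viability of HT-1080-NT cells. Activity was normalized to DMSO wells and cell-free media wells; concentration-response curves were fitted and assigned curve classes.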
# HT1080 IDH1KD tx – qHTS for induction of synthetic lethality in tumor cells producing 2HG: qHTS for the HT-1080-IDH1KD cell line | HT-1080 IDH1 knockdown viability, ATP luminescence, 48 h | Potency, µM (highest dose often 46.1 µM), for inactives: at the top dose activity, negative = toxicity, usual class: cytotoxic | 360,000 compounds, 2% hits | AID 686971, 2013;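 also: potency is read from the fitted curve at half-maximal effect; 0% = DMSO wells and -100% = cell-free medium wells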
#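 Viability of IDH1-knockdown HT-1080 fibrosarcoma cells was assessed by CellTiter-Glo after 48 h at 37 °C with titrated compound; concentration-effect curves were classified by fit quality and response size.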
# TDP1 cell noCPT – qHTS for Inhibitors of human tyrosyl-DNA phosphodiesterase 1 (TDP1): qHTS in cells in absence of CPT; DT40 Tdp1-/- hTDP1 cells, no CPT, ATP luminescence, 48 h; 420,000 compounds, 15% hits; Potency, µM (doses to about 46.2 µM), for the others: top-dose activity change, negative = growth inhibition, most hits filed as inhibitors; also: potency is read from the fitted curve at half-maximal effect; nearly all actives have a fitted effect of over 55% in size
#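 Growth kinetics read by CellTiter-Glo luminescence after ≥48 hr at 37 °C. Cells: DT40 Tdp1-/- stably carrying human TDP1, 400 per well, compound exposure in the absence of CPT (DMSO vehicle).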
# ELG1 repair inh – qHTS screen for small molecules that inhibit ELG1-dependent DNA repair in human embryonic kidney (HEK293T) cells expressing luciferase-tagged ELG1 | AID 504467, 2011 | HEK293T ELG1-luciferase reporter, luminescence, 16 h; DNA damage induced by 5-fluorouridine | Potency, µM (titrated, usually from 46.1 µM), inactives show top-dose activity change, negative = inhibition, usual class: inhibitors | 330,000 compounds, 2.3% hits; also: potency is read from the fitted curve at half-maximal effect; nearly all actives have a fitted effect of over 55% in size
#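 Quantitative HTS, concentration-response format. 2,000 cells/well co-treated with 5-fluorouridine and compound, 16 hr in 5% CO2 at 37 °C; ONE-Glo luminescence read after 30 min.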
# IL1B secr inh – qHTS for Inhibitors of Inflammasome Signaling: IL-1-beta AlphaLISA Primary Screen; THP-1 LPS/ATP IL-1B secretion, AlphaLISA, 16 h; stronger effect = lower value; activity change, % at 57.5 µM; 360,000 compounds, 4.7% hits; AID 743279, 2014; in the data active = activity change below about -50%; inconclusive = mostly about -30% to -49%
#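 Secreted IL-1B measured by AlphaLISA bead assay after 16 h compound exposure of THP-1 cells; compounds (final up to 57.5 uM) added 1 h before LPS (250 ng/mL) and ATP (1.25 mM) stimulation; lower signal means less secretion.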
# * marks the source's active call; other numbers are inactive results; i = inactive; u = inconclusive; x = no result shown; ! = not confirmed by another sample; [ ] = another dose, or the depositor's remark. Shown are actives, neighbours in structure and some others; about 19% of the full set was active somewhere. Unless noted, calls follow the shape of the dose curve; as a rule, active = well fitted curve in the direction sought with a large enough effect; inconclusive = small, poorly fitted or top-dose-only effect, or another doubt; inactive = no such curve, though single readings can be large; an effect the other way counts as inactive or inconclusive. Unless noted, % is scaled to controls: 0 for no effect and ±100 for the full control effect.
SMILES,TDP1 cell CPT,HT1080-NT tox,HT1080 IDH1KD tx,TDP1 cell noCPT,ELG1 repair inh,IL1B secr inh
O=C1N(c2ccccc2)C(c2ccccc2)C12CCCCC2 (stereo not given),u,1%,7%,u,-11%,27
Cc1ccc(/C=N/Nc2nc3ccccc3s2)o1,u,-8%,-10%,u,u,u
COc1cccc(CC(=O)OCC(=O)NCC(=O)Nc2cccc(C)c2C)c1,-9%,-7%,1%,-5%,14%,0
CCOC(=O)c1cc(-c2ccc(OC)c(S(=O)(=O)NC3CCCCC3)c2)on1,-2%,x,x,-18%,x,x
COc1ccc(OC)c(NS(=O)(=O)c2ccc(Cl)s2)c1,u,u,u,u,u,6
O=C(Nc1nc2cc3c(cc2s1)OCO3)c1ccc(N2C(=O)CCC2=O)cc1,-2%,-1%,12%,25%,0%,-5
CN(C)c1ccc(-c2c3ccccc3nc3ccccc23)cc1,u,x,x,-25%,x,x
CCN1C(=O)CSC1=NC12CC3CC(CC(C3)C1)C2,u,0%,5%,u,-1%,-66*
Cc1ccc(C(=O)/C=C/c2ccc3ncccc3c2)cc1,18µM*,-13%,-24%,29µM*,u,-58*
COc1ccccc1-c1ccc([C@@H]2C[C@H]3[C@H](CON3C)CN2C(=O)c2ccc(-c3ccccc3)cc2)cc1,u,-18%,-13%,u,x,-19
O=C(/C=C/c1ccccc1)NC(=S)Nc1ccccc1,-21%,-6%,1%,u,u,-61*
COc1cccc(C(=O)Nc2c(C(N)=O)oc3ccccc23)c1,u,-10%,1%,16µM*,u,-12
O=C(/C=C/c1ccc(Cl)cc1Cl)Nc1cccc(S(=O)(=O)NC2=NCCCCC2)c1,-5%,-17%,u,u,u,-69*
Cc1ccc(S(=O)(=O)N2CCC(=O)N(C(COCc3ccccc3)C(C)C)CC2)cc1 (stereo not given),u,-1%,-2%,u,1%,0
CCOC(=O)c1[nH]c(C)c(CCC(=O)Nc2cc(Cl)ccc2C)c1C,-15%,x,x,-26%,x,x
COC(=O)C1=C(C)N(Cc2ccccc2)C(=NCc2cc(OC)c(OC)c(OC)c2)N[C@H]1c1cccc(F)c1,12µM*,-3%,4%,8.2µM*,u,u
Cc1noc(C)c1-c1nc(N(C)C)c2ccccc2n1,-1%,x,x,-7%,x,x
Cc1ccc(NC(=S)N(CCCN2CCCC2)Cc2cccn2Cc2ccc(Cl)cc2)cc1Cl,u,u,-8%,6.5µM*,-1%,-53*
O=C(O)CC1NC(=S)N(Cc2ccccc2)C1=O (stereo not given),21µM*,-11%,-21%,18µM*,x,4
O=C(/C=C/c1ccc(Cl)cc1)NC(=S)Nc1ccc(N2CCOCC2)c(Cl)c1,12µM*,u,u,12µM*,u,9
CC(C)(C)CC(=O)N1CCC(c2nc3c(nnn3Cc3c(F)cccc3Cl)c(=O)[nH]2)CC1,16µM*,-16%,-14%,u,16µM*,-14
O=C(C1CCC1)N1CCCc2cc(S(=O)(=O)Nc3ccc(F)cc3)ccc21,u,x,x,23µM*,x,x
NS(=O)(=O)c1ccc(N/N=C/c2ccccc2C(=O)O)c([N+](=O)[O-])c1,5%,2%,7%,4%,-1%,-2
CCOc1ccc(NC(=O)C2CCC(CNS(=O)(=O)c3ccc4c(c3)CCCC(=O)N4)CC2)cc1 (stereo not given),-11%,x,x,-16%,x,x
O=C(CSc1ccc2nnc(-c3ccc(F)cc3)n2n1)N1CCCc2ccccc21,18µM*,1%,-7%,16µM*,18µM*,-7
SMILES,TDP1 cell CPT,HT1080-NT tox,HT1080 IDH1KD tx,TDP1 cell noCPT,ELG1 repair inh,IL1B secr inh
COc1ccc(NS(=O)(=O)c2cccc(C(=O)NNC(=O)CNC(=O)c3cccc(C)c3)c2)cc1,10%,10%,3%,16%,-2%,14
CSC(=S)N/N=C/c1ccc(N(C)C)cc1,4.6µM*,9%,20%,5.2µM*,u,6
Cc1sc2ncnc(N3CCC(C(=O)Nc4cc(Cl)ccc4Cl)CC3)c2c1C,u,-15%,-22%,u,u,-1
COc1cc(/C=C2\C(C)=C(C#N)c3nc(N)c(C#N)c(C)c32)ccc1OCC(=O)O,23µM*,12%,0%,u,-15%,0
COc1cccc(-c2nc(CS(=O)CC(=O)NC3CCCCC3)c(C)o2)c1 (stereo not given),3%,16%,3%,-22%,-5%,11
COC(=O)c1cc(NC(=O)[C@H](CCS(C)(=O)=O)N2Cc3ccccc3C2=O)cc(C(=O)OC)c1,-20%,x,x,2%,x,x
COc1cc(OC)cc(-c2c(-c3cccs3)c3cc(-c4ccc5cc[nH]c5c4)ccc3n2C)c1,u,-21%,-6%,13µM*,10%,-10
O=C(c1ccccc1F)N1CCN(c2cnn(-c3cccc(Cl)c3)c(=O)c2Cl)CC1,u,-25%,-14%,21µM*,u,-28
COc1ccc(/C=C(/C(=O)Nc2ccccc2C(=O)NC(C)C)c2ccccc2)cc1,-17%,-11%,-21%,u,u,8
C=CSc1sc(Cl)c(N2CCOCC2)c1[N+](=O)[O-],0%,u,u,u,8%,-105*
CCOC(=O)C1CCN(Cc2ccc(O)c3ncccc23)CC1,4.6µM*,u,-30%,3.7µM*,u,13
O=C(OCC(COC(=O)c1cccnc1)(COC(=O)c1cccnc1)COC(=O)c1cccnc1)c1cccnc1,5%,x,x,-1%,x,x
CCc1ccc(NC2=CC(=O)C(=O)c3ccccc32)cc1,2.3µM*,-3%,-3%,2.9µM*,1%,-87*
CC(=O)N1CCCc2cc(S(=O)(=O)N3CCCC(C(=O)NCc4ccccc4)C3)ccc21 (stereo not given),u,0%,1%,26µM*!,-2%,-14
CCN1C(=O)[C@H]2[C@@H](c3ccc(SC4CCCCC4)cc3)N[C@@](CC(C)C)(C(=O)OC)[C@H]2C1=O,u,-25%,3%,21µM*,-11%,-23
COc1ccc(CC(=O)NNS(=O)(=O)c2ccc([N+](=O)[O-])cc2)cc1OC,-3%,3%,12%,-17%,0%,25
